In PubChem BioAssay AID488841 (Sanford-Burnham Center for Chemical Genomics, 2010):
In all, about 1,400 compounds went through this assay and about 380 (27%) were called active.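 The calls were made as follows: active = mean inhibition above 50% across duplicate retests at 10 µM; inactive = the rest.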 Some of the results follow.

test: inhibition of NALP1/ASC/caspase-1 reporter signal in yeast, confirmation, NALP1 inhibitor project, S. cerevisiae, luminescence, single concentration (AID 488841);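 also: plate controls were DMSO in galactose medium for no effect and cells in plain SD medium for full effect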; details: S. cerevisiae NALP1/ASC/Caspase-1 reporter, beta-gal luminescence; at 10 µM; hits give high values

inhibition, active:
COc1ccccc1C(C[N+](=O)[O-])c1c(N)n(C)c(=O)n(C)c1=O (stereo unspecified) 93.7%
CCN1/C(=C/C=C/C=C/c2sc3ccccc3[n+]2CC)Sc2ccccc21 51%
Cc1ccc(-c2csc(NC(=O)c3ccc(F)cc3)c2C(=O)O)cc1 89.8%
CCCCCOc1ccc(Br)cc1CSC(=N)N 57.2%
Cc1ccc(C(=O)NCCc2cccc(Cl)c2)cc1[N+](=O)[O-] 53.2%
CC(C)N1CCC2(CC1)N=C(c1ccc3c(c1)OCO3)CC(c1cc(Cl)ccc1O)N2 (stereo unspecified) 62.8%
Cc1cc(C)cc(N2C(=O)CC(Sc3ncn[nH]3)C2=O)c1 (stereo unspecified) 62.3%
O=C(Cc1cccs1)Nc1nc(-c2ccc(F)cc2F)cs1 71.6%
COCCCNCCOc1ccc(C(C)(C)c2ccccc2)cc1 57.4%
Cc1ccn2cc(-c3ccc(NC(=O)c4ccco4)cc3)nc2c1 82.7%
COC(=O)N/N=C(\C)c1ccc2ccccc2c1OC(F)F 55.9%
CCCCCCCCCCCCCCCC[n+]1cccc(C(=O)N(CC)CC)c1 80.4%
O=C(NCCCc1ccccc1)c1ccccc1O 53%
Cc1cccc(/C(N)=N/OC(=O)c2ccc3c(c2)OCO3)c1 54.1%
CC1=C(C)/C(=N\OS(=O)(=O)c2ccc(C)cc2)C=CC1=O 79.5%
COc1ccc(/C=C2\SC(N3CCc4ccccc4C3)=NC2=O)cc1 69.8%
O=[N+]([O-])c1ccc(OCC(O)CN2CCN(c3ccccc3F)CC2)cc1 (stereo unspecified) 55.2%
Cc1ccc(Nc2cc(C)nc(NCc3ccccc3)n2)cc1 58.3%

inhibition, inactive:
COc1ccc(N2C(=O)C3[C@@H](C2=O)C2(Cl)C(Cl)=C(Cl)C3(Cl)C2(OC)OC)cc1 (stereo partly specified) 42%
CCSc1nnc(-c2cnn(-c3ccccc3)c2-n2cccc2)n1C 26.1%
CN(C)c1ccc(N2C(=O)CC(Sc3ccccc3C(=O)O)C2=O)cc1 (stereo unspecified) 24.6%
Cn1cnc([N+](=O)[O-])c1S(=O)(=O)c1ccc(Cl)cc1 46.9%
CC1CCN(CCOc2ccc(OCc3ccccc3)cc2)CC1 48.1%
CCOCC(O)CNC(=O)c1ccc(OC2CCN(C(=O)c3cccnc3)CC2)cc1 (stereo unspecified) 29.6%
CCn1c(SCC(=O)Nc2ccc3c(c2)OCO3)nnc1-c1cnccn1 36.9%
O=C(Nc1ccc(Cl)c(Cl)c1)c1ccncc1 49.2%
O=C(Nc1cccc(F)c1)c1ccc(CSc2ccccc2)o1 37.8%
O=C(O)[C@@H](c1ccccc1)N1Cc2ccccc2C1=O 26.9%
CCOC(=O)c1c(C)n(C)c2ccc(OC)c(NC(=O)CN3CCN(C4CCCCC4)CC3)c12 23.2%
CC(C)(C)C1=CC(=O)C(=O)C(C(C)(C)C)=C1 20%
O=C1CC(c2cccc(Cl)c2)CC(O)=C1C=Nc1cccc(Cl)c1 (stereo unspecified) 36.5%
CNC(CC(=O)c1ccc([N+](=O)[O-])cc1)C(Cl)(Cl)Cl (stereo unspecified) 47.5%
Cn1c(=O)c([N+](=O)[O-])c(-n2cnc3ccccc32)c2ccccc21 37%
CCOC(=O)c1ccc(N2C(=O)CC(N3CCCC(C)C3)C2=O)cc1 (stereo unspecified) 35.9%
O=C(CN1CCOCC1)Nc1ccccc1Sc1ccc(Cl)cc1 32.2%
CCCOc1ccc(C(=O)NC(C)C(=O)O)cc1 (stereo unspecified) 29.1%
CS(=O)(=O)N(Cc1ccccc1)c1ccc(C(=O)Nc2ccc3c(c2)OCO3)cc1 33.1%
CN1CCN(C2=C(Cl)C(=O)N(CCc3ccccc3)C2=O)CC1 46.6%
NC(=S)N/N=C/c1coc2c(ccc3ccccc32)c1=O 34.1%
O=C(CN1CCCCC1)Nc1cccc(Oc2ccccc2)c1 25.9%
C/C(=N\NC(=O)c1csc(C)c1C)c1ccc(Cl)s1 40.9%
CCOC(=O)C[N+](CC)(CC)CC#Cc1ccccc1 15.1%
C=C(C)C1CC=C(C)/C(=N/NC(=O)c2ccoc2C)C1 (stereo unspecified) 27.2%
COc1ccc2c(c1)C1=NN(/C(C)=C/C(C)=O)C(c3ccc(F)cc3)C1CC2 (stereo unspecified) 42.4%
CS(=O)(=O)N1N=C(c2ccco2)CC1c1ccc(Cl)cc1 (stereo unspecified) 19.9%
CCc1ccc(OCCCC(=O)Nc2cccc(C(=O)O)c2)cc1 27.1%
CCCCOc1ccccc1NC(=O)c1ccco1 34.8%
Nc1c2c(nc3sc4c(c13)CCCCC4)CCCCC2 40.6%
Cc1ccc(C(=O)CCC(=O)O)cc1 37%
O=C1/C(=C/c2ccco2)Cc2ccccc21 38.1%
Cc1cccc(N2Cc3ccccc3C2=NC(=O)c2ccc(Cl)nc2)c1 26.5%
CC1(C)CC(=O)C2=C(C1)OC(N)=C([N+](=O)[O-])C2c1cccs1 (stereo unspecified) 42.5%
Cn1c2ccccc2c(=O)c2c(=O)n(C3CCCCCC3)c(C3CCCCC3)nc21 41%
NC(=O)c1ncc(C(F)(F)F)cc1Oc1ccc(C(F)(F)F)cc1 28.9%
CCOC(=O)c1ccc(NC(=O)c2nccnc2C(=O)O)cc1 18.4%
COc1ccc(CNC(=O)CCNS(=O)(=O)c2ccc(C)cc2)cc1 19.6%
Cc1ccc(OCCCCN2CCCCC2)c(Br)c1 41.6%
COc1ccc(N(C)C2=NS(=O)(=O)c3ccccc32)cc1 27.9%
Cc1ccc2nc(NC(=O)c3ccc4ncsc4c3)sc2c1 30.2%
CC1CCN(CCOc2ccc(Cl)c(Cl)c2)CC1 43.7%
CCOc1cc(C(=O)OCC(=O)Nc2ncc(Cl)c(C)c2Cl)ccc1OCC(=O)N1CCOCC1 27.4%
CCOC(=O)c1nn(-c2ccc(C)cc2)cc1C(=O)c1ccccc1 46.5%
Clc1ccc(Cn2c(/C=C/c3ccco3)nc3ccccc32)cc1 29.2%
CC1=C(C(=O)Nc2ccc(Cl)cc2)C(c2ccco2)NC(=O)N1 (stereo unspecified) 23.4%
C=CCc1ccc(OCCCOc2ccc(C)cc2OC)c(OC)c1 30.9%
Cc1ccc(N2C(=N)/C(=C3/Nc4ccccc4S3)C(c3ccccc3)C2=O)cc1 (stereo unspecified) 35.2%
